GSIS activator: GLuc luminescence reporter in INS-1E cells, primary screen for activators of glucose-dependent secretion of insulin. INS-1E GLuc reporter insulin secretion, 2-3 h. 0.61% of 370,000 active. activation, % at 16.6 µM;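 active = lowest replicate activation of at least 40%, so every replicate reaches that level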;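 also: 0% = median of neutral control wells and 100% = median of IBMX positive control wells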
RAD52 inh: RAD52 DNA annealing inhibitors, primary screen, biochemical, FRET, single point, set 2 | 0.46% of 360,000 active | inhibition, % at 18.7 µM | AID 651710, 2012 | DNA repair protein RAD52 homolog (Homo sapiens), P43351 | recombinant RAD52 DNA annealing, FRET fluorescence;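 active = every replicate showing at least 50% inhibition; inconclusive = mean inhibition at least 50% but not in every replicate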
PGC1a acetyl inh: inhibitors of PGC1a acetylation signal, primary screen, cell-based, U2OS, AlphaScreen, inhibitor mode. 0.17% of 350,000 active. AlphaScreen anti-acetyl-lysine; with virally co-expressed GCN5 acetyltransferase. inhibition, % at 15.6 µM. AID 651687, 2012;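 active = every replicate shows inhibition of at least 40%; inconclusive = mean inhibition at least 40% but some replicate below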;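 also: 0% = neutral control wells and 100% = positive control wells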
ERAP1 inh: human ERAP1 aminopeptidase inhibitors, primary screen, biochemical, single point, plate reader; recombinant ERAP1, Leu-AMC fluorescence, 60 min; 0.15% of 340,000 active; inhibition, % at 10.7 µM;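 active = mean replicate inhibition of at least 30%, or all replicates individually reaching that 30% level; inactive = mean below 30% and not every replicate reaching it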;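 also: 0% = neutral control wells and 100% = L-leucinethiol positive control wells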
RAD54 branch: inhibitors of human RAD54 branch migration, primary screen, biochemical, fluorescence, single point | RAD54 Holliday junction branch migration, FAM/BHQ fluorescence | inhibition, % at 10.4 µM | 0.14% of 360,000 active | AID 602329, 2012;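 active = mean normalized replicate activity at least 40 and at least half of replicates scoring 40 or more; inconclusive = only one of the two criteria met; inactive = mean below 40 and under half of replicates reaching 40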;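 also: 0% = median of neutral control wells and 100% = median of positive control wells; inhibitors cause a drop in the FAM fluorescence signal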
AF4-AF9 inh: inhibitors of AF4 peptide binding to AF9, primary screen, biochemical, AlphaScreen, biotin-AF4 peptide, FLAG-AF9, single point; 0.47% of 350,000 active; Protein AF-9 (Homo sapiens), P42568; inhibition, % at 10 µM;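 active = every replicate reaching a set inhibition limit, whatever the replicate mean, cut at about 25% in these data; inconclusive = mean inhibition reaches that limit but some replicates miss it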;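 also: 0% = plate neutral control median and 100% = total signal loss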
Target sequence (P42568 whole entry, looked up): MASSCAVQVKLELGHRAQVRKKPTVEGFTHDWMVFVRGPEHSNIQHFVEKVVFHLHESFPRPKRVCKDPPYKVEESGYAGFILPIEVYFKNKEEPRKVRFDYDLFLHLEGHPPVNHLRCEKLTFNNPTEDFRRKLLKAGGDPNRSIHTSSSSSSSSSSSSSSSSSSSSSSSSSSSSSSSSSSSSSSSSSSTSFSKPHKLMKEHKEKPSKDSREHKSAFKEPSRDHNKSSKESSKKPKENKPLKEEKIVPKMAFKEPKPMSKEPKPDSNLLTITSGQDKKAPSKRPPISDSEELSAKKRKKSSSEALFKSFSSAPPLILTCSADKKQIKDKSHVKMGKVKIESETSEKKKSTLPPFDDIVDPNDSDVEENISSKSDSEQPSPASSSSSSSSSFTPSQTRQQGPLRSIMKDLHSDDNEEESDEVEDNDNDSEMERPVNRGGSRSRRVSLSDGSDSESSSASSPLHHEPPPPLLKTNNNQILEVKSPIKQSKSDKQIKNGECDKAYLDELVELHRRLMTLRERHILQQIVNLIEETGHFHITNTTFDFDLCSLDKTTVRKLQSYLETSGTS
Rad54 DNA ctr: DNA binding of candidate compounds, dose response, artefact control for RAD54 inhibitor project, biochemical, fluorescence polarization, cherry-pick | AC50, µM (series often up to 35 µM), for the others: at the top dose activity change, negative = DNA binding | Acridine orange-DNA displacement, 20 min | AID 651673, 2012 | 8% of 460 active | shares compounds with RAD54 branch;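 active = signal drop giving an AC50 within twice the top valid tested concentration of each sample, actives reach about 35 µM in these data; inactive = activity opposite to expected, plus the rest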;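 also: polarization loss reports compound binding to salmon sperm DNA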
* = called active by the depositor; i = inactive; u = inconclusive; x = no result shown. The list is not random: actives were taken first. Their share in the collection is about 1.4%.

SMILES	GSIS activator	RAD52 inh	PGC1a acetyl inh	ERAP1 inh	RAD54 branch	AF4-AF9 inh	Rad54 DNA ctr
COc1ccc2c(c1)c1ncn(CCN3CCCCC3)c(=O)c1n2C	x	x	4	x	52*	x	15%
COc1ccc2c(c1)c1ncn(CCN3CCCC3)c(=O)c1n2C	x	x	14	x	59*	x	3%
C[C@@H](NC(=O)C[C@H]1CC[C@H]2[C@@H](COC[C@H](O)CN2Cc2cc(F)ccc2F)O1)c1ccccc1	-7	-4	-6	-1	-4	3	x
CC(=O)N(C)C[C@@H]1Oc2c(NC(=O)NC(C)C)cccc2C(=O)N(C)C[C@H]1C	3	x	x	x	x	x	x
Cc1cc(=O)[nH]c2c1c(C)nn2C1CCCCC1	3	-3	0	7	11	-6	x
NC(COCc1ccccc1)c1csc(Nc2ccc(C(F)(F)F)cn2)n1 (stereo not drawn)	254	-38	x	6	3	-10	x
N#Cc1c(-c2ccccc2)cc(C2CC2)nc1N	x	x	1	x	-11	x	x
COc1ccc(NC(=O)Nc2ccc3c(c2)C(=O)N([C@@H](C)CO)C[C@@H](C)[C@H](CN(C)S(=O)(=O)c2ccccc2)OCCCC[C@@H](C)O3)cc1	10	-5	2	2	-4	-1	x
COc1ccc2c3c([nH]c2c1)[C@@H](CO)N(Cc1ccccc1)CC31CCN(C(=O)Nc2cccc(F)c2)CC1	-34	-17	x	-1	x	-1	x
Cc1c(CN(C)C)c2c(n1C)C(=O)c1ccc(Br)cc1-2	x	x	-5	x	71*	x	i
CCC(=O)N(Cc1cc2cc(OC)ccc2[nH]c1=O)c1cc(C)ccc1C	x	x	-7	x	u	x	9%
CC1(C(=O)NCc2ccccc2)CN(S(C)(=O)=O)CC(=O)N1C1CC1 (stereo not drawn)	65*	-19	x	0	x	x	x
COc1ccc(-c2ccc3n(c2=O)C[C@@H]2[C@@H](CO)[C@H](C(=O)N4CCCCC4)[C@H]3N2C)cc1	5	4	x	1	-4	-2	x
CCCN(CCC)c1nc(-c2ccccn2)nc2ccccc12	-24	45	27	2	90*	-19	-15%
CC=Cc1ccc2n(c1=O)C[C@H]1[C@H](CO)[C@@H](C(=O)NCCC)N(C(=O)CC3CC3)[C@@H]21 (mixture of isomers)	-2	-10	x	0	-3	-2	x
C/C=C/c1ccccc1[C@H]1[C@@H](C#N)N(C(=O)CN2CCOCC2)[C@H]1CO	0	-8	x	0	x	-1	x
CCOc1ccc(C(=O)Nc2ccc3nc(N4CCN(CC)CC4)cc(C)c3c2)cc1	13	11	-2	0	5	0	x
Nc1cc2c3c(cccc3c1)C(=O)N(CCN1CCCC1)C2=O	-1	3	7	-3	90*	2	28µM*
Nc1c(C(=O)NCCN2CCOCC2)c2nc3ccccc3nc2n1-c1ccccc1	x	x	7	x	52*	x	1%
CCOC(=O)CSc1nnc(NC(=O)CN2CCCCC2)s1	-16	-11	x	-2	-1	2	x
O=C(Nc1cccc(Cl)c1)c1cc(S(=O)(=O)N2CCOCC2)cs1	x	-9	x	2	50*	-2	-12%
CCOc1ccc2[nH]c3c(NCCN(C)C)ncnc3c2c1	10	65*	-7	2	u	9	0%
CCCCN(CC)CCCNC(=S)Nc1ccc2nc(N3CCN(CC)CC3)cc(C)c2c1	25	90*	-5	-1	71*	5	0%
COc1cc2c3nnc(-c4ccc(F)cc4)c-3cn(Cc3ccc(F)cc3)c2cc1OC	-1	i	-7	x	-18	-1	x
O=S(=O)(Nc1cccc(-c2cn3c(n2)SCC3)c1)c1ccc(F)cc1F	-12	-66	x	24	7	2	x
SMILES	GSIS activator	RAD52 inh	PGC1a acetyl inh	ERAP1 inh	RAD54 branch	AF4-AF9 inh	Rad54 DNA ctr
COc1ccc(CCn2c(=N)c(C(=O)NCCN3CCOCC3)cc3c(=O)n4cccc(C)c4nc32)cc1OC	0	37	-12	10	77*	-1	-4%
COc1ccc(N2CCC(CNC(=S)Nc3c(C)cc(C)cc3C)C2)cc1 (stereo not drawn)	27	34	-14	-7	x	23	x
CN(C)C(CNC(=O)CCCN1C(=O)c2cccc3cccc(c23)C1=O)c1ccccc1 (stereo not drawn)	3	18	x	3	57*	5	1%
CCCNC(=O)Nc1ccc2c(c1)C(=O)N(C)C[C@H](OC)[C@H](C)CN(CCC(F)(F)F)[C@H](C)CO2	-14	x	-4	x	x	x	x
O=C1Cc2cc(S(=O)(=O)N3CCCCC3)ccc2N1	-12	-11	4	2	-3	2	x
C(=C/c1nccc2c1[nH]c1ccccc12)/c1ccc2c(c1)OCO2	16	-74	-18	-3	59*	-14	-9%
CN(C)CCN(C(=O)c1ccco1)c1nc2cc3c(cc2s1)OCCO3	14	44	x	0	64*	5	2%
COC(=O)C1=C(C)N(C)C(=NCc2cccc(C(F)(F)F)c2)NC1c1ccccc1 (stereo not drawn)	-24	-5	x	0	x	1	x
CC(C)NS(=O)(=O)c1ccc(CCC(=O)Nc2ccc3c(c2)OCCO3)cc1	x	-7	x	-9	x	-2	x
O=C(Nc1cccc(F)c1)N1CCCCN2[C@@H](CO)[C@H](c3ccc(C#Cc4cccnc4)cc3)[C@@H]2C1	-24	21	-10	1	3	6	x
N#CC1=C(N)Oc2n[nH]c(-c3ccccc3)c2C1c1cccnc1 (stereo not drawn)	x	x	12	x	6	x	x
Cc1cccc(NC(=O)CNC(=O)COc2ccc(-c3ccc(C#N)cc3)cc2)c1C	67*	x	x	x	x	x	x
COc1ccc(NC(=O)Nc2cccc3c2O[C@@H](CN(C)S(C)(=O)=O)[C@H](C)CN([C@@H](C)CO)C3=O)cc1	0	5	1	1	3	-3	x
Cc1ccc(C)c(N2CCN(C(=S)Nc3ccc4nc(N5CCN(C)CC5)cc(C)c4c3)CC2)c1	12	11	-11	-6	u	3	5%
O=C(CCN1CCN(c2ccccc2)CC1)c1ccc(Cl)cc1	11	2	-3	1	12	-4	x
CSc1nc(N2CCOCC2)cc(N2CCOCC2)n1	57	-10	-12	-2	x	-1	x
CC/C(C)=N\N=C\c1c(O)n(CC)c2cc(C3=NNC(=O)CC3)ccc12	x	x	4	x	-1	x	x
COc1ccc(Cn2cc3c(-c4ccc(F)cc4)nnc-3c3cc(OC)c(OC)cc32)cc1	x	-243	16	0	64*	-9	0%
